# Results as given in PubChem BioAssay (NCATS).
# Results filed as inconclusive are left out. The source made the active and inactive calls. Unless noted, calls come from the whole dose curve.
# Tests used:
# [1] = AP1 Signaling Pathway (AID 357; active = well fitted curve in either direction with a large enough effect, not every such curve was filed as active;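 note: ME-180 reporter cells stimulated with EGF at its EC50 level; % is set by controls: 0 for no effect and ±100 for the full control effect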); settings: ME-180 AP-1-bla reporter, EGF-induced, beta-lactamase ratio, 5 h; at 7.69 µM (top of the series) unless noted
# In short: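 AP-1-bla ME-180 cells, Opti-MEM + 0.5% dialyzed FBS, plated overnight 37 °C. Cpd titration + EC50 EGF, 5 h 37 °C. CCF4 2.5 h RT; ex 405, em 460/530 ratio → %activity, AC50.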
# [2] = molecular target: Cytochrome P450 1A2 (Homo sapiens) (UniProt P05177); test: p450-cyp1a2 (AID 410); note: potency is the fitted concentration of half-maximal effect
# Chain of Cytochrome P450 1A2 (Homo sapiens) (P05177 whole entry, looked up): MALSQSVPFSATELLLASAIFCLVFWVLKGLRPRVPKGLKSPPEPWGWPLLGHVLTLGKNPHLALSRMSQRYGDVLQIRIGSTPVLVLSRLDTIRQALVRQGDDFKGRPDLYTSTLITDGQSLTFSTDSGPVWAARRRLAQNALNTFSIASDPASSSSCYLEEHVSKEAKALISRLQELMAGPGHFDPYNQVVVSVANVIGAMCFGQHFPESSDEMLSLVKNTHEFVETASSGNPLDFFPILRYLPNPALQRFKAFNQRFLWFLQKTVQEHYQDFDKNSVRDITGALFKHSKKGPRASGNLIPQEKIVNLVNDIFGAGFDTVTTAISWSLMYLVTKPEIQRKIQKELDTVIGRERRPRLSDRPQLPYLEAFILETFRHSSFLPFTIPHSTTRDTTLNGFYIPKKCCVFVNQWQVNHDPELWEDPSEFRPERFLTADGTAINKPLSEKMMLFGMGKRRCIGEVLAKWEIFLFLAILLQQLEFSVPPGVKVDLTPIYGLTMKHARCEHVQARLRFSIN
# In short: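 Read-out is luminescence from luciferin produced by CYP1A2 demethylation of Luciferin-ME (100uM, at Km). Detection reagent stopped the 60 min NADPH-dependent reaction; signals were normalized to 57 uM furafylline.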
# [3] = NFAT Signaling Pathway (AID 444; active = well fitted curve in either direction with a large enough effect, not every such curve was filed as active;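 note: carbachol stimulus at about its EC50 of 1 µM final; % is set by controls: 0 for no effect and ±100 for the full control effect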); settings: Jurkat NFAT-bla M1, carbachol, beta-lactamase ratio, 5 h; at 7.69 µM (top of the series) unless noted
# In short: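 Jurkat cells with NFAT-driven β-lactamase reporter and co-expressed M1 receptor, stimulated with carbachol (final 1 uM, ~EC50), compound titration, 5 h at 37 °C. CCF4 loaded 1 h at RT; 460/530 nm ratio gave %activity and AC50.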
# [4] = Stat Signaling Pathway (AID 446; active = well fitted curve in either direction with a large enough effect, not every such curve was filed as active;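 note: ME-180 cervical cancer cells given 40 pM IL-6 alongside compound; SIE-controlled beta-lactamase reporter measured as 460/530 nm FRET emission ratio; % is set by controls: 0 for no effect and ±100 for the full control effect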); settings: ME-180 (cervical carcinoma) SIE beta-lactamase reporter, IL-6 stimulated, 5 h; at 7.69 µM (top of the series) unless noted
# In short: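 Compound effects on IL-6-induced STAT reporter activity were measured in ME-180 cells. After overnight culture, cells were co-treated with 40 pM IL-6 for 5 hrs before beta-lactamase substrate loading at room temperature.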
# [5] = molecular target: Glucocorticoid receptor (Homo sapiens) (UniProt P04150); test: GR-EFC Redistribution (AID 451); settings: CHO-K1 GR-EFC translocation, beta-gal luminescence, 2 h; note: potency is the fitted concentration of half-maximal effect
# Chain of Glucocorticoid receptor (Homo sapiens) (P04150 whole entry, looked up, the tested form may be a part): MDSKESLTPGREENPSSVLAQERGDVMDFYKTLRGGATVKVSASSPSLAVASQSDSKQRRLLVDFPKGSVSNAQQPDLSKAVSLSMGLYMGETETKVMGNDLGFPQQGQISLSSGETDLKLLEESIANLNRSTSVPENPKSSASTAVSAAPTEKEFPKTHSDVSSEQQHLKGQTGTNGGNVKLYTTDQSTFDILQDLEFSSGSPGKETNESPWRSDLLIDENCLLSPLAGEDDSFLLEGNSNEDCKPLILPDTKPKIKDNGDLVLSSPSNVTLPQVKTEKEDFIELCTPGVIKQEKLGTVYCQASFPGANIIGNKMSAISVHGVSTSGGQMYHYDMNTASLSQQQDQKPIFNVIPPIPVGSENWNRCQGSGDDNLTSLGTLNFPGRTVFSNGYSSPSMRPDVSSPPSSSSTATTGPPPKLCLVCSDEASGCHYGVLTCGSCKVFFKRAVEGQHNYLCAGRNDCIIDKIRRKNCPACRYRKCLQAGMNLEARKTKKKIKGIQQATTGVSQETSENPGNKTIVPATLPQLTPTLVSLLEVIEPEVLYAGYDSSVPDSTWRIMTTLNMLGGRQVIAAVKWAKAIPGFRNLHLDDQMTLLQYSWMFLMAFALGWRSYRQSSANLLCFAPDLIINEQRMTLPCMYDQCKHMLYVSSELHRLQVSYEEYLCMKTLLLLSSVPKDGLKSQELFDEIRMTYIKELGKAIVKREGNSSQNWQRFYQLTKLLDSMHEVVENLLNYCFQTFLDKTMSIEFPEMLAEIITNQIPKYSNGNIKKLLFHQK
# In short: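 CHO-K1 cells expressing nuclear EA and GR-ED fragments of b-gal; compounds titrated up to 46 uM final, 2 h at 37 C. GR nuclear translocation read as complemented b-gal luminescence after 1 h RT detection.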
# [6] = molecular target: 3',5'-cyclic-AMP phosphodiesterase 4B (Homo sapiens) (UniProt Q07343); test: qHTS Assay for Inhibitors of PDE-IV (AID 607; active = well fitted activation curve with a large enough effect in the main read-out, with a control signal flat, not every such curve was filed as active; note: % of control where 0% means no effect)
# Chain of 3',5'-cyclic-AMP phosphodiesterase 4B (Homo sapiens) (Q07343 whole entry, looked up): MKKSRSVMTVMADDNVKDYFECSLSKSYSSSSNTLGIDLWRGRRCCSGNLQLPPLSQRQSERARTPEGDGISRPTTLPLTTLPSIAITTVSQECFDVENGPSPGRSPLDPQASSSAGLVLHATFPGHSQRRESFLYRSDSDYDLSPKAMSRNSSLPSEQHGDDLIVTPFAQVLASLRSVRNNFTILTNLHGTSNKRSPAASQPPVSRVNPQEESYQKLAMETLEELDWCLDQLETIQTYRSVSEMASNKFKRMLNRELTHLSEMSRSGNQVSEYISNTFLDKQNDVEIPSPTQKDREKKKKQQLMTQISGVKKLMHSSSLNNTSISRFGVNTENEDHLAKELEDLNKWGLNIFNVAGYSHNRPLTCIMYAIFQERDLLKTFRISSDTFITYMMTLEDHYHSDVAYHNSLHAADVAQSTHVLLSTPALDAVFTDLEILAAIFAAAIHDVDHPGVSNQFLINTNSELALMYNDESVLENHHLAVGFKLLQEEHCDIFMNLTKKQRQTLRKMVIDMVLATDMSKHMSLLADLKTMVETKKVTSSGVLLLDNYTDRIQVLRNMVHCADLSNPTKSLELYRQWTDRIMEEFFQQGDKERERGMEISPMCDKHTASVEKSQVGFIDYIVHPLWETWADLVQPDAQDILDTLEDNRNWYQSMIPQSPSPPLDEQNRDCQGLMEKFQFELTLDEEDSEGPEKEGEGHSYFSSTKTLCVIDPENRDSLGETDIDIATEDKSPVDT
# In short: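 ACTOne HEK293 cells carry a modified cAMP-gated CNG channel and express endogenous PDE4; plated 1000 cells/well, compounds up to 22.9 uM final. Membrane-potential dye fluorescence (ex 535/em 590) was read; parental cells received 10 uM forskolin + 100 uM RO 20-1724.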
# [7] = molecular target: Cytochrome P450 3A4 (Homo sapiens) (UniProt P08684); test: qHTS Assay for Activators of Cytochrome P450 3A4 (AID 885; active = well fitted curve in the direction sought with a large enough effect; an effect the other way counts as inactive or inconclusive; note: potency is the fitted concentration of half-maximal effect; nearly all actives have a fitted effect of over 65% in size)
# Chain of Cytochrome P450 3A4 (Homo sapiens) (P08684 whole entry, looked up): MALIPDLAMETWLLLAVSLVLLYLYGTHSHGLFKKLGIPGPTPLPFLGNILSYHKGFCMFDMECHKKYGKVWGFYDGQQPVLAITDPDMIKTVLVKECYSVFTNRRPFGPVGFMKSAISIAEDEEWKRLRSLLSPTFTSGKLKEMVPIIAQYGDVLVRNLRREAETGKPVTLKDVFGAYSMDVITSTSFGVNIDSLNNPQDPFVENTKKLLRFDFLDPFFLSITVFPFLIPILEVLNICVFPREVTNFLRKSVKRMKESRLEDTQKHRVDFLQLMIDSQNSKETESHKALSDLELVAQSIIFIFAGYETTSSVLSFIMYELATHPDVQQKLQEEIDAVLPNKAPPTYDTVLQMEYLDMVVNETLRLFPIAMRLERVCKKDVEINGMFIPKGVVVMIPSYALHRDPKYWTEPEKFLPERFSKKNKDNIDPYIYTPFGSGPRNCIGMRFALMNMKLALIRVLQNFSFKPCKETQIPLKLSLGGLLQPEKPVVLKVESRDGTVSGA
# In short: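 CYP3A4 activity: Luciferin-PPXE O-dealkylation, 25uM substrate, 200mM KPO4, RT throughout. Read-out is luciferase luminescence; higher values reflect activation.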
# [8] = qHTS Assay for Lipid Storage Modulators (AID 1519); settings: Drosophila S3 cells, BODIPY lipid droplet/cell ratio, laser cytometry, cells loaded with oleic acid
# In short: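 Cells seeded at 5,000 per well were treated with compounds over a concentration series and loaded with oleic acid (400 uM, as added). Lipid droplet fluorescence (488 nm excitation, 500-530 nm channel) was read by laser-scanning cytometry and normalized to 20 uM Triacsin C.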
# [9] = Primary qHTS for small molecule stabilizers of the endoplasmic reticulum resident proteome: Secreted ER Calcium Modulated Protein (SERCaMP) assay (AID 1508630; active = well fitted curve in the direction sought with a large enough effect; an effect the other way counts as inactive or inconclusive; note: % is set by controls: 0 for no effect and ±100 for the full control effect)
# In short: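 The SH-SY5Y reporter protocol was run at 3 concentrations up to 38.3 uM (primary) or 11 concentrations (follow-up): 16 h compound, 100 nM thapsigargin for 4 h, then extracellular luciferase luminescence.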
smiles,measurement,setting,value
O=C(Oc1ccccc1)N1CCC2(CC1)CN(c1ccccc1)C2,"activity change, negative = inhibition",[1],3.75% (inactive)
same,Potency,[2],15.8 µM (active)
same,"activity change, negative = inhibition",[3],-1.1% (inactive)
same,"activity, negative = inhibition",[4],-0.517% (inactive)
same,Potency,[5],> 46 µM (inactive)
same,Potency,[6],inactive
same,Potency,[7],15.8 µM (active)
same,"activity change, negative = inhibition",[8]; at 57.5 µM (top of the series),1.33% (inactive)
same,max response,[8]; measured here: cell count channel max response,-10.5%
same,max response,[8]; measured here: lipid channel max response,-7.26%
same,Potency,[9],inactive
